# Results reported in PubChem BioAssay AID2284360 (EPA ToxCast).
# Inconclusive results are not listed. Calls of active or inactive are those of the source. The calls were made as follows: active = hit-call score of the fitted dose curve at least 0.9, where 1 is the maximum; inconclusive = response in the unintended direction; inactive = score below 0.9.
# Experiment: ATG_M_19_EcoTox2: Attagene TRANS-FACTORIAL EcoTox-2 HepG2 Assay for M19 Transcription Factor (Internal Marker)
# Method: ATG_EcoTox2 is a cell-based, multiplexed assay created by modifying the existing Attagene TRANS-FACTORIAL system to include a panel of nuclear receptors from some or all the following species: human (Homo sapiens), african clawed frog (Xenopus laevis), rainbow trout (Oncorhynchus mykiss), japanese medaka (Oryzias latipes), and zebrafish (Danio rerio). The ECOTOX2-FACTORIAL format uses HepG2, a human liver cell line, with measurements taken at 24 hours after chemical dosing in a 24-well plate. ATG_M_19_EcoTox2 is one of 29 assay components calculated in the ATG_EcoTox2 assay. It is designed to make measurements of mRNA induction, a form of inducible reporter, as detected with fluorescence intensity signals by Reverse transcription polymerase chain reaction (RT-PCR) and Capillary electrophoresis technology.The assay endpoint ATG_M_19_EcoTox2 was analyzed in the positive analysis fitting direction relative to DMSO as the negative control and baseline of activity. Using a type of inducible reporter, measures of mRNA for gain-of-signal activity can be used to understand the background control at the transcription factor-level as they relate to the gene. Furthermore, this assay endpoint can be referred to as a secondary readout, because this assay has produced multiple assay endpoints where this one serves a background control function. […]
# Human liver HepG2 cells are transiently transfected with multiple reporter transcription units (MRTUs) in 6-well plates using FuGene 6 reagent (Roche; 3 ml FuGene/1 mg DNA). […] A major difference between the CIS and TRANS system is that in CIS activities of endogenous TFs are measured, whereas the TRANS assay evaluates changes in activities of exogenous, chimeric NR-Gal4 proteins. […] The fragments were purified using Qiaquick PCR columns (Qiagen), analyzed on an ABI 3130xL genetic analyzer (Applied Biosystems) with peak positions identified by using a set of X-rhodamine (ROX)-labeled MapMarker1000 molecular weight standards (BioVentures). […]
row,SMILES,outcome
1,CCCCOCN(C(=O)CCl)c1c(CC)cccc1CC,inactive
2,O=S(=O)(O)C(F)(F)C(F)(F)C(F)(F)C(F)(F)C(F)(F)C(F)(F)F,inactive
3,[Cl][Sn]([c]1ccccc1)([c]1ccccc1)[c]1ccccc1,inactive
